Screening data as filed in PubChem.
VDR inh: Inhibitors of the vitamin D receptor (VDR): qHTS; AID 504847, 2011; VDR-SRC2-3 peptide fluorescence polarization, 2 h; Potency, µM, for inactives: max response, negative = inhibition, hits mostly inhibitors; Vitamin D3 receptor (Homo sapiens), P11473; hit rate 0.93% among 400,000
Target sequence (P11473 whole entry, looked up): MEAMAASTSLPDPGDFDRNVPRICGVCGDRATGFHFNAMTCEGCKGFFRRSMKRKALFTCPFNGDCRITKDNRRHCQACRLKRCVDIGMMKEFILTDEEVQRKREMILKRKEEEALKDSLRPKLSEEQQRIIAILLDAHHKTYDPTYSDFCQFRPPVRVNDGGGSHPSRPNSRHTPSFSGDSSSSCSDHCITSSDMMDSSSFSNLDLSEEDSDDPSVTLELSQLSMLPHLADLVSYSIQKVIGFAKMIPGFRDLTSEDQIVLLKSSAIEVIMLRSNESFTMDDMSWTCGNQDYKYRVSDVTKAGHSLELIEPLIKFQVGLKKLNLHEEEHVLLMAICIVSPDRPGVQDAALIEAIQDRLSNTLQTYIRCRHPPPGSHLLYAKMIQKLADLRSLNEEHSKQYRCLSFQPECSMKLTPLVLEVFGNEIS
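Compounds are added to VDR with labelled SRC2-3 coactivator peptide and held 2 h at room temperature. Inhibition of the VDR–peptide interaction is then read as a change in fluorescence polarization.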
PLK1 PBD block: qHTS for Inhibitors of PLK1-PDB (polo-like kinase 1 - polo-box domain): Primary Screen | Plk1 PBD binding of FITC phosphopeptide, fluorescence polarization | Potency, µM, for the others: max response, negative = inhibition, usual class: inhibitors | hit rate 2.8% among 360,000; note: series mostly up to about 57 µM; nearly all actives have a fitted effect of over 65% in size
12-LOX inh: Primary qHTS assay for inhibitors of human arachidonate 12S-lipoxygenase (ALOX12): Round 2; purified 12hLO, xylenol orange hydroperoxide absorbance; Potency, µM (top dose mostly 108 µM), inactives show at the top dose activity change, negative = inhibition, hits mostly inhibitors; hit rate 1.1% among 580,000
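Purified human 12hLO (150 nM final) in 25 mM Hepes, 0.01% Triton X-100, pH 7.0 was preincubated 15 min at room temperature with compound. Then 40 uM arachidonic acid was added, 30 min. Hydroperoxide was read by Fe-XO absorbance ratio 573/405 nm.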
Sfp PPTase inh: qHTS Assay for Inhibitors of Bacillus subtilis Sfp phosphopantetheinyl transferase (PPTase) | hit rate 3.5% among 310,000 | AID 1490, 2009 | Biochemical Sfp PPTase activity, qHTS | 4'-phosphopantetheinyl transferase ffp (Bacillus subtilis), Q9F4F7 | Potency, µM, for inactives: largest response in the series, negative = inhibition, actives largely listed as inhibitors;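 note: the enzyme is Sfp with the accession as filed and its product quenches rhodamine fluorescence; 0% = enzyme reaction without inhibitor and -100% = no enzyme wells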
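With Hepes-Na pH 7.6 buffer containing 10 mM MgCl2, Sfp (15 nM) modified BHQ-2-YbbR (12.5 uM) using rhodamine-CoA (5 uM). Two reads 30 minutes apart at 525/598 nm yielded each well's rate.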
TbPYK inh: qHTS of Trypanosoma Brucei Inhibitors: Confirmatory Assay for Cherry-picked Compounds; Potency, µM (doses to about 76.9 µM), for inactives: at the top dose activity change, negative = inhibition, actives largely listed as inhibitors; hit rate 67% among 890; AID 720569, 2013; recombinant TbPYK, Kinase-Glo ATP luminescence; shares compounds with PLK1 PBD block; note: nearly all actives have a fitted effect of over 70% in size
TbPYK ADP-Glo: qHTS of Trypanosoma Brucei Inhibitors: Orthogonal Assay for Cherry-picked Compounds; shares compounds with PLK1 PBD block; recombinant TbPYK, ADP-Glo luminescence, 60 min; Potency, µM (series often up to 76.9 µM), for inactives: at the top dose activity change, negative = inhibition, actives largely listed as inhibitors; hit rate 62% among 890; note: nearly all actives have a fitted effect of over 75% in size
An asterisk follows results filed as active; ? = inconclusive; nt = no result given; [ ] = another dose, or the depositor's remark. In the library only some 4.2% were active in any assay of this set; here they are far more common. Calls come from the whole dose curve; as a rule, active = well fitted curve in the direction sought with a large enough effect; inconclusive = small, poorly fitted or top-dose-only effect, or another doubt; inactive = no such curve, though single readings can be large; an effect the other way counts as inactive or inconclusive. Unless noted, % is set by controls: 0 for no effect and ±100 for the full control effect; potency is the fitted concentration of half-maximal effect.

SMILES	VDR inh	PLK1 PBD block	12-LOX inh	Sfp PPTase inh	TbPYK inh	TbPYK ADP-Glo
COc1cccc2c1OCC(CNC(=O)Cn1nc(C)c(C)cc1=O)C2 (stereo not given)	nt	nt	30%	nt	nt	nt
Fc1ccc(N=c2ssnc2Cl)c(F)c1	35µM*	1.7µM*	7.1µM*	14µM*	28µM*	32µM*
COCCn1c(C)cc(C2=NNC(=NC(C)(C)C)SC2)c1C	-13%	?	-27%	-7%	nt	nt
Cc1ccc(C2CC(=O)C=C(NCc3ccccc3)C2)cc1 (stereo not given)	-9%	2%	20%	14%	nt	nt
O=C(NCCCNC(=O)c1cccs1)c1cccs1	?	2.7µM*	-27%	-12%	-5%	-9%
CC(=O)Nc1ccc(S(=O)(=O)NCC(=O)NNC(=O)COc2c(C)cccc2C)cc1	8%	-5%	243%	nt	nt	nt
O=C(Nc1cccs1)Nc1c(F)cc(F)cc1Br	-16%	-12%	-3%	?	nt	nt
Cc1c(-c2ccccc2F)[nH]c2ccc(CNC(=O)C3CCCN(C(N)=O)C3)cc12 (stereo not given)	nt	nt	26%	nt	nt	nt
Cc1onc(-c2c(F)cccc2Cl)c1C(=O)N1CCCc2ccccc21	26%	-2%	26%	18%	8.9µM*	7.9µM*
COc1cc(C(=O)NC(=S)Nc2cccc3nc(C)ccc23)cc(OC)c1OC	13%	0%	2%	-5%	nt	nt
N#CC(c1cccc(C(F)(F)F)c1)(c1ncc(C(F)(F)F)cc1Cl)N1CCOCC1 (stereo not given)	-4%	-3%	18%	17%	nt	nt
Cn1c(-c2cccc(C(F)(F)F)c2)cc2cnc(Nc3ccc(F)cc3)cc21	nt	nt	-26%	nt	nt	nt
O=C1N(Cc2ccccc2)CC2(Br)COCOC12O (stereo not given)	?	2.7µM*	?	nt	1.1µM*	3.5µM*
COc1cccc(/C=C2\C(=O)C(=O)c3ccccc32)c1	89µM*	0.79µM*	?	-16%	32µM*	?
CCOCCCNC(=O)c1cc2c(s1)-c1ccccc1SC2	?	27µM*	?	79µM*	10µM*	13µM*
Cc1ccc(-c2cc(C(=O)NCC(c3ccccc3)N(C)C)c3ccccc3n2)o1 (stereo not given)	-8%	-17%	?	nt	nt	nt
O=C(O)CC(C(=O)O)N1C(=O)/C(=C/C=C/c2ccco2)SC1=S (stereo not given)	67%	2.4µM*	?	22µM*	?	?
COC(=O)c1ccc(CCc2cc(O)c(Br)cc2O)cc1	-6%	?	?	nt	32µM*	35µM*
CCOC(=O)C1CCN(C(=O)Cn2nc(C)n3c(cc4c(OC)cccc43)c2=O)CC1	-6%	nt	-4%	nt	nt	nt
COc1ccc(C=CC(C)=NNC(=O)c2ccncc2)cc1	15%	4%	4%	nt	nt	nt
COc1ccc(CNC(=O)COc2ccc(S(=O)(=O)N3CCOCC3)cc2)cc1	-16%	-10%	-23%	nt	nt	nt
O=C(CN1C(=O)NC2(CCCC2)C1=O)Nc1ccc(Cl)cc1F	12%	-11%	-1%	21%	nt	nt
CCOC(=O)CCSc1nc(N2CCOCC2)c2c(c1C#N)CC(C)(C)OC2	-8%	-10%	0%	-2%	11µM*	11µM*
CC(=O)C1=C(C)NC(SCC(=O)c2ccccc2)=C(C#N)C1CC(C)C (stereo not given)	-15%	-26%	7.9µM*	20µM*	?	40µM*
c1ccc(C[n+]2csc3ccccc32)cc1	40µM*	3.8µM*	?	18µM*	?	14µM*
SMILES	VDR inh	PLK1 PBD block	12-LOX inh	Sfp PPTase inh	TbPYK inh	TbPYK ADP-Glo
CC(Oc1ccccc1Cl)C(=O)Nc1ccc(S(=O)(=O)N2CCN(C)CC2)cc1 (stereo not given)	?	19µM*	?	nt	?	?
COc1ccc(C(=O)N/N=C/c2ccc(N3CCOCC3)o2)cc1OC	?	-14%	-8%	3.5µM*	-7%	?
COc1cc2c(cc1OC)C(c1c(-c3c(Cl)cccc3Cl)noc1C)=NCC2	nt	-3%	8%	nt	nt	nt
Nc1sc2c(c1C(=O)NC1CCS(=O)(=O)C1)CCCC2 (stereo not given)	?	27µM*	-4%[57.4 µM]	20µM*	14µM*	16µM*
O=c1n(-c2ccc([N+](=O)[O-])cc2)nc2n1CCN(Cc1ccsc1)C2	nt	nt	16%[176 µM]	nt	nt	nt
O=C1C(=Cc2ccccc2O)SC(=S)N1CCCN1CCOCC1	nt	2.7µM*	?	nt	4µM*	3.2µM*
COc1ccc(-c2nc(-c3ccccc3OCC(=O)N3CCCC(C)C3)no2)cc1 (stereo not given)	nt	nt	-4%	nt	nt	nt
c1cc2c(cc1CN1CCOCC1)OCO2	-12%	-7%	?	9%	12%	-3%
Cc1ccc(/C=C/C(=O)NCC2COc3ccccc3O2)o1 (stereo not given)	?	?	?	6.3µM*	25µM*	22µM*
CCN(CC)C(=O)c1sc2nc(N3CCOCC3)c3c(c2c1N)CCCC3	-11%	?	?	45µM*	7.9µM*	4.5µM*
O=C1C=CC2=C3c4cc(O)c(O)cc4CC3(O)COC2=C1O (stereo not given)	?	27µM*	?	14µM*	7.1µM*	4µM*
Fc1cccc(C[n+]2csc3ccccc32)c1	32µM*	24µM*	18µM*	20µM*	?	13µM*
C=C1C(=O)C23CCC4C(C)(C(=O)OC)CCCC4(C)C2CCC1(O)C3 (stereo not given)	?	?	2%	nt	10µM*	14µM*
CC(OC(=O)C1CC(=O)N(Cc2ccccc2)C1)C(=O)Nc1ccc(F)cc1Cl (stereo not given)	1%	0%	1%	nt	nt	nt
Cc1ccc(-c2c(C#N)c(N)nc3c2CCCC3)o1	2%	0%	-7%	1%	nt	nt
O=[N+]([O-])c1cc(-c2ccc(C(=S)N3CCOCC3)o2)ccc1Cl	10µM*	2.7µM*	13µM*	-95%	16µM*	16µM*
Cc1ccc(/C=C/C(=O)NCc2ccc3c(c2)OCO3)o1	-16%	?	?	-91%	11µM*	14µM*
